The text below walks through data of PubChem BioAssay.

Experiment [1] is described as follows: inhibitors of TNFa-induced NFkB p65 translocation, primary screen, imaging, HUVEC, MLSMR starter and 10KST1 sets (AID 438;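 active = inhibition above 20% together with a positive visual image hit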;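 also: compound added about 3h40 before a 20 min TNFalpha stimulation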;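 as to inhibition: signal is the nuclear over cytoplasmic p65 intensity ratio per well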). The note with it: HUVEC TNFa-induced p65 nuclear translocation; cell count: measured here: nuclei count (cytotoxicity indicator), at 2.08 µM; inhibition: at 2 µM, stronger effect = higher value, 0% TNFa-plus-vehicle, 100% no-TNFa wells.
Experiment [2] is described as follows: reduction of polyQ htt aggregates in cells – imaging, exon1htt(103Q)mCFP cells, high-content imaging, primary screen (AID 483;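 active = visual image review flags a hit and inhibition of aggregation exceeds 20%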;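 also: compound exposure lasted 3 days before fixation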;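 as to nuclei count: percent of the per-plate median nuclei count of sample wells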). To be noted: exon1htt(103Q)mCFP cell line, aggregate imaging, at 2 µM; inhibition of aggregation: stronger effect = higher value; nuclei count: measured here: cell count, toxicity.
Experiment [3] can be described thus: endothelial E-selectin expression blockers – imaging, HUVEC, immunofluorescence, MLSMR starter and 10KST1 sets, primary screen (AID 487;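 active = visually confirmed hit in the image check and inhibition above 20%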;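 as to inhibition: signal is fraction of cell area covered by stained E-selectin grains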;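 as to nuclei count: 100% = median nuclei count of all wells on the same plate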). To be noted: HUVEC TNFalpha-induced E-selectin immunofluorescence imaging, at 2 µM; inhibition: stronger effect = higher value; nuclei count: measured here: cell number, toxicity.
Experiment [4] addresses Voltage-gated potassium channel subunit beta-2 (Rattus norvegicus) (UniProt P62483). Nature of the experiment: inhibitors of rat Kvbeta2 reductase activity – biochemical, NADPH fluorescence, primary screen (AID 622;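 active = fluorescence slope higher than the sample average by over 3 SD, cut at about -0.22 in these data, passing the limit was not always enough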;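 also: slope of raw intensity against log time taken from 70 to 1610 s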). To be noted: recombinant KvBeta, 4-cyanobenzaldehyde reduction, at 10 µM, stronger effect = higher value.
The target is the same in experiment [5]. Nature of the experiment: enhancers of rat Kvbeta2 NADPH turnover – biochemical, NADPH fluorescence, primary screen (AID 623;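 active = NADPH fluorescence slope more negative than the mean of all samples by about 3 SD, 99.7% confidence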;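 also: fluorescence intensity change per second fitted from 20 to 320 s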). The note with it: Recombinant KvBeta, NADPH fluorescence decrease slope, 10 min; at 10 µM; stronger effect = lower value.
In experiment [6] the target is Alpha-2C adrenergic receptor (Homo sapiens) (UniProt P18825). Nature of the experiment: compounds altering alpha2C-coupled GIRK flux – cell-based, HEK293 alpha2C/GIRK1/2, thallium flux, primary screen (AID 624;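 active = fluorescence slope after compound addition differing from the mean of all screened samples at 99.7% confidence, in either direction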;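 also: slope of fluorescence ratio to pre-addition baseline per second over 15 to 24 s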). To be noted: thallium flux BTC fluorescence, at 10 µM, actives lie on both sides.
Alpha-2C adrenergic receptor (Homo sapiens), sequence (P18825 whole entry, looked up): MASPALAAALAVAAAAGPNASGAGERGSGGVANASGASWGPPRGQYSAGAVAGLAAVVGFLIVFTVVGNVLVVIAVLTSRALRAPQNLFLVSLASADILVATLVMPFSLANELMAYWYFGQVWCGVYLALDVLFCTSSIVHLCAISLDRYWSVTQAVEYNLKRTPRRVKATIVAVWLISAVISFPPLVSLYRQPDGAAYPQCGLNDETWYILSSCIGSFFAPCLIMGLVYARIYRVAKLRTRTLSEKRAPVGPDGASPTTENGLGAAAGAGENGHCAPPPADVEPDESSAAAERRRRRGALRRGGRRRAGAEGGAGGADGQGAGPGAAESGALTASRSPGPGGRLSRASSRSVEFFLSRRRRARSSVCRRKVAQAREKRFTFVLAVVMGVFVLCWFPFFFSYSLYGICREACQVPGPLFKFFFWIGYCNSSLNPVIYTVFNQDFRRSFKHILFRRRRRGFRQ
A short description of experiment [7]: blockers of RIG-like receptor reporter activation – cell-based, Sendai virus stimulus, luciferase, 10K MLSCN set, TLR/RLR signaling modifier project, primary screen (AID 602276).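 Also: firefly luciferase from ISG56 promoter only with Renilla not read in this screen; 0% = Sendai virus plus DMSO and 100% = medium plus DMSO without virus.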 To be noted: HEK293 RL24 IRF3 luciferase reporter, at 10 µM, stronger effect = higher value. On the technique in general: A reporter such as luciferase makes a cellular process visible.
Experiment [8] can be described thus: TLR3 IRF3 reporter activation blockers – cell-based, poly I:C stimulus, luciferase, 10K MLSCN set, primary screen (AID 602277;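 active = inhibition of the reporter signal at or above 50%; inactive = inhibition below 50%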). To be noted: HEK293-TLR3 RL24 IRF3 luciferase reporter, at 10 µM, stronger effect = higher value.

What is called inhibition is the change of the read-out against control, counted positive when it falls.

Calls of active or inactive are those of the source.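 The calls were made as follows, unless noted: active = inhibition at or above 50% at 10 µM; inactive = inhibition below 50%.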

Voltage-gated potassium channel subunit beta-2 (Rattus norvegicus), sequence (P62483 whole entry, looked up): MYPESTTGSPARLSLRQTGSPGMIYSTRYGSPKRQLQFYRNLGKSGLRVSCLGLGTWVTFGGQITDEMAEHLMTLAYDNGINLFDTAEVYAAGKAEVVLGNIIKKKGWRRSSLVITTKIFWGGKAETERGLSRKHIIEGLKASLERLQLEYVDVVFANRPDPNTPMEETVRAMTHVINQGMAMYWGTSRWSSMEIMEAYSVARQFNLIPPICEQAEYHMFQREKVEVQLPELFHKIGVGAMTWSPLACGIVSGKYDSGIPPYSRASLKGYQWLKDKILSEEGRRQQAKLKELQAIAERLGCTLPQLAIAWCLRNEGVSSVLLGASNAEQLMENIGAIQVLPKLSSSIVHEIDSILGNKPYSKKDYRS

`NCCN1CCN(CCN)CC1`: in experiment [1], the cell count was 728. The inhibition was -10% (inactive) in experiment [1], -23.9% (inactive) in experiment [3], 12.2% (inactive) in experiment [7] and 18.8% (inactive) in experiment [8]. Besides, in experiment [2], the inhibition of aggregation was -4.6% (inactive). Moreover, the values for the nuclei count in experiment [2] and in experiment [3] were 116% and 132%, respectively. Moreover, the fluorescence slope in experiment [4] was -0.436 (inactive). In experiment [5], the NADPH fluorescence slope was -1.1e-05 (inactive). Also, the slope in experiment [6] was 0.00707 (inactive).

With `COc1ccc(NC(=O)CSc2nnc(Cc3cccn3C)n2-c2ccc(F)cc2)cc1OC`, the cell count in experiment [1] is 541. The inhibition in experiment [1] was -1.3% (inactive); in experiment [3], -59.2% (inactive); in experiment [7], 12.2% (inactive); in experiment [8] it was 27.1% (inactive). In addition, the inhibition of aggregation in experiment [2] is -0.2% (inactive). Further, the nuclei count in experiment [2] was 92.7%; in experiment [3] it was 118%. Besides, in experiment [4], the fluorescence slope is -0.588 (inactive). For the same compound, in experiment [5], the NADPH fluorescence slope was -2.4e-05 (inactive). Further, the slope in experiment [6] is 0.00584 (inactive).

Regarding `O=C(COC(=O)C1CCN(S(=O)(=O)c2cccs2)CC1)c1cc2ccccc2o1`, in experiment [1], the cell count came to 536. The inhibition is -8.3% (inactive) in experiment [1], -97.6% (inactive) in experiment [3], 12.4% (inactive) in experiment [7] and 31.7% (inactive) in experiment [8]. For the same compound, in experiment [2], the inhibition of aggregation is -0.1% (inactive). In addition, the nuclei count in experiment [2] stood at 98.7%; in experiment [3], 112%. The fluorescence slope in experiment [4] was -0.501 (inactive). Moreover, the NADPH fluorescence slope in experiment [5] is -1.4e-05 (inactive). For the same compound, the slope in experiment [6] was 0.00534 (inactive).

With `CC(=O)N1CCN(C(C)=O)C1c1ccccc1`, the cell count in experiment [1] worked out at 464. Besides, the inhibition in experiment [1] is 6% (inactive); in experiment [3] it was -231% (inactive); in experiment [7], -22% (inactive); in experiment [8] it was -25.1% (inactive). The inhibition of aggregation in experiment [2] was -9.6% (inactive). Besides, the nuclei count in experiment [2] came out at 106%; in experiment [3], 133%. Further, the fluorescence slope in experiment [4] was -0.376 (inactive). Further, in experiment [5], the NADPH fluorescence slope is 5.2e-06 (inactive). Moreover, in experiment [6], the slope is 0.00709 (inactive).

As to `COc1ccc(-c2noc(CCN3C(=O)c4ccccc4C3=O)n2)cc1OC`, the cell count in experiment [1] was determined as 555. Also, the inhibition in experiment [1] was 7.6% (inactive); in experiment [3], 28.6% (inactive); in experiment [7] it was -0.74% (inactive); in experiment [8], 26.4% (inactive). In addition, in experiment [2], the inhibition of aggregation was -3.7% (inactive). For the same compound, the nuclei count in experiment [2] is 108%; in experiment [3], 104%. In addition, in experiment [4], the fluorescence slope is -0.497 (inactive). The NADPH fluorescence slope in experiment [5] is -2.8e-05 (inactive). For the same compound, the slope in experiment [6] is 0.00665 (inactive).

Take `CC1(c2ccc(Cl)cc2)NC(=O)N(CC(=O)NC(=O)NCc2ccco2)C1=O` (configuration not stated): the cell count in experiment [1] worked out at 482. Besides, the inhibition was 2.9% (inactive) in experiment [1], -48.5% (inactive) in experiment [3], 14.9% (inactive) in experiment [7] and 18.4% (inactive) in experiment [8]. Moreover, the inhibition of aggregation in experiment [2] was -25.8% (inactive). Further, the nuclei count is 102% in experiment [2] and 110% in experiment [3]. Besides, the fluorescence slope in experiment [4] was -0.399 (inactive). Moreover, the NADPH fluorescence slope in experiment [5] is -4.4e-05 (inactive). For the same compound, the slope in experiment [6] is 0.00253 (inactive).

Take `CCOC(=O)N1CCN(C(=O)c2csc3c2CCCCC3)CC1`: the cell count in experiment [1] worked out at 775. For the same compound, the inhibition in experiment [1] is -27.2% (inactive); in experiment [3] it was -86% (inactive); in experiment [7] it was -2.32% (inactive); in experiment [8], 9.33% (inactive). In addition, the inhibition of aggregation in experiment [2] was 15.1% (inactive). The nuclei count turned out to be 121% in experiment [2] and 106% in experiment [3]. Moreover, the fluorescence slope in experiment [4] is -0.311 (inactive). Besides, the NADPH fluorescence slope in experiment [5] is 1.7e-05 (inactive). The slope in experiment [6] was 0.00586 (inactive).
